Bioassay records deposited in PubChem by several laboratories.
A selection: hits, their analogues and other compounds. The true share with any hit is near 3.4%.
MEKK2mut PB1 HTS – signal of MEK5 binding to mutant human MEKK2 PB1 domain. percent response, % at 10 µM. bead flow cytometry, Alexa488-MEK5 binding to MEKK2 mutant. actives 0.35% (n = 290,000); in the data active = percent response above about 24%, passing the limit was not always enough
TMEM16A inh – inhibitors of mouse TMEM16A calcium-activated chloride channel; actives 1.2% (n = 310,000); AID 588511; HEK293 TMEM16A/YFP iodide influx fluorescence, ionomycin; normalized B-score (activity score, 25-100; higher = stronger inhibition) at 10 µM;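 active = ratio plate-corrected score three or more library SD toward inhibition, starting fluorescence score within five deviations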;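 note: score derived from kinetic fluorescence span divided by baseline fluorescence per well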
NTR1 ag – NTR1 (human) agonism | P30989 | NTR1-U2OS beta-arrestin-GFP spot imaging, agonist mode | activation, % at 20 µM | actives 0.17% (n = 330,000) | AID 493036;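 active = activation at or above 40% of the spot to cytoplasm intensity ratio, with at least 20 cells analyzed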;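 note: 0% = DMSO without peptide and 100% = 100 nM NTR1 peptide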
Target sequence (P30989 whole entry, looked up): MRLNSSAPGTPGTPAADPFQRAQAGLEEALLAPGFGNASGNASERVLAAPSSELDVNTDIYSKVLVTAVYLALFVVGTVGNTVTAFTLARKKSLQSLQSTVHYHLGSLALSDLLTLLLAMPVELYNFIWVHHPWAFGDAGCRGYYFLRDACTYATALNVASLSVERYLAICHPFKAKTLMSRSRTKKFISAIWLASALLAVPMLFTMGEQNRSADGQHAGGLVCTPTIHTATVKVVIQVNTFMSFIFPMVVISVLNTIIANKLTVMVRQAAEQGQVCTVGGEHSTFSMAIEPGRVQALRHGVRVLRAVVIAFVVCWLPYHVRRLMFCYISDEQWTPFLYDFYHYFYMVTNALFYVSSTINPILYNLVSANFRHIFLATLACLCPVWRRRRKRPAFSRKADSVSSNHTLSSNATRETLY
TMEM16A act – mouse TMEM16A channel activation, primary screen; B-score at 10 µM; Q8BHY3; actives 0.3% (n = 340,000); AID 623877; HEK293 TMEM16A/YFP-H148Q/I152L, iodide quench fluorescence; stronger effect = lower value;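 active = fluorescence-ratio B-score plate-corrected deviation score at least 3 library SD below zero, with starting fluorescence score within 5 deviations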;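 note: channel opened by trigger with iodide after compound preincubation; score built on the fluorescence ratio of max minus min over baseline; more negative score means more quench and so TMEM16A activation or potentiation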
MEKK3 PB1 HTS – modulators (inhibitors or enhancers) of MEK5 binding to human MEKK3 PB1 domain | Q99759 | bead-based flow cytometry, Alexa488-MEK5 binding to MEKK3; actives lie on both sides; 0 = blocked by unlabeled MEK5, 100 = vehicle | binding response (% of control), % at 10 µM | actives 1.4% (n = 290,000) | AID 1529;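 active = binding response more than 3 SD above or below the average of its plate-row segment, actives on both sides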;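 note: Alexa488 bead fluorescence after subtracting the streptavidin-only scavenger bead signal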
MEKK2wt PB1 HTS – raises or lowers MEK5 binding to wildtype human MEKK2 PB1 domain; Q9Y2U5; bead flow cytometry, Alexa488-MEK5 binding to MEKK2 WT; actives lie on both sides; binding response (% of control), % at 10 µM; actives 1.1% (n = 290,000); AID 1531; in the data active = binding response below about 67% or above about 130%
MEKK2wt confirm – raises or lowers MEK5 binding to wildtype human MEKK2, retest. shares compounds with MEKK3 PB1 HTS. bead flow cytometry, Alexa488-MEK5 binding to MEKK2 WT; actives lie on both sides. binding response (% of control), % at 10 µM. actives 2.4% (n = 5,900); in the data active = binding response below about 16% or above about 210%; inactive = in between
MEKK2mut confirm – signal of MEK5 binding to mutant human MEKK2, retest | shares compounds with MEKK3 PB1 HTS | bead flow cytometry, Alexa488-MEK5 binding to MEKK2 mutant | percent response, % at 10 µM | actives 2% (n = 5,900); in the data active = percent response mostly above about 71%, no sharp cut-off; inactive = mostly below about 38%;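 note: higher means compound restores mutant binding toward wildtype level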
MEKK3 confirm – confirmation of inhibitors of MEK5 binding to human MEKK3; shares compounds with MEKK3 PB1 HTS; bead flow cytometry, Alexa488-MEK5 binding to MEKK3; stronger effect = lower value; binding response (% of control), % at 10 µM; actives 1.8% (n = 5,900);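 active = binding response below 72% of control, or above a set upper limit, though filed actives all read lower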;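 note: 100% = DMSO only wells and 0% = binding blocked by excess unlabeled MEK5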
Starred values were filed as active, the others as inactive; i = inactive; / = no result given; [ ] = remark or other dose.

SMILES	MEKK2mut PB1 HTS	TMEM16A inh	NTR1 ag	TMEM16A act	MEKK3 PB1 HTS	MEKK2wt PB1 HTS	others
O=C(CC(c1ccccc1)c1ccco1)Nc1nccs1 (centres undefined)	2	i	-1	i	106	102
CCCSc1ccc([C@H]2N[C@@](C)(C(=O)OC)[C@H]3C(=O)N(C)C(=O)[C@@H]23)cc1	/	i	0	i	/	/
O=C(CNC(=O)c1cccc(Br)c1)N/N=C/c1ccc[nH]1	-3	i	-1	i	98	98
Cc1cc(N2CCC(N(C)C3CCCC3)CC2)nc2cc(O)ccc12	24*	i	0	i	110	142*	MEKK2wt confirm=116;MEKK2mut confirm=34;MEKK3 confirm=108
O=C(COC(=O)c1ccc(NS(=O)(=O)c2cccs2)cc1)NCc1ccco1	2	i	0	i	98	97
Cc1nc(CSc2nsc(/C=C/N(C)C)c2C#N)cs1	-10	/	/	i	99	86
COc1cc(NC(=S)NCc2ccc(S(N)(=O)=O)cc2)c(OC)cc1Cl	0	i	3	i	59*[inhibitor]	102	MEKK2wt confirm=103;MEKK2mut confirm=3;MEKK3 confirm=101
O=C(COC(=O)CC1CCCCC1)Nc1c(Cl)cccc1Cl	/	/	0	i	/	/
COC(=O)c1c(NC(=S)NN2CCN(C)CC2)sc2c1CCC(C)C2 (centres undefined)	26	i	4	i	112	163*	MEKK2wt confirm=143;MEKK2mut confirm=13;MEKK3 confirm=106
OCC[C@@H]1C[C@@H](O)[C@H](O)[C@@]2(CCc3ccccc3CO2)O1	-5	i	3	i	102	95
CC(C)C(=O)Nc1sc2c(c1-c1nc3ccccc3[nH]1)CCCC2	-8	i	9	i	88	92
COc1ccc(C(=O)Nc2ccccc2C(=O)O)cc1Cl	0	i	2	i	107	105
O=C(COc1ccc(C(=O)c2ccccc2)cc1)NCC1CCCCC1	-4	i	-1	i	84	88
COc1ccc(C(=O)N/C(=C/c2cccnc2)C(=O)N2CCCCCC2)cc1OC	-10	i	1	i	100	96
Cc1cccc(NCc2cc(Cl)ccc2O)n1	4	i	-1	i	82*[inhibitor]	107	MEKK2wt confirm=101;MEKK2mut confirm=3;MEKK3 confirm=101
CCN1CCN(Cc2ccc(NC(=O)c3cc(NC(=O)c4cc(-c5ccc(OC)cc5)n[nH]4)cc(OC)c3)cc2C(F)(F)F)CC1	167*	i	1	i	125*	167*	MEKK2wt confirm=312*;MEKK2mut confirm=173*;MEKK3 confirm=117
O=C(NC(Nc1ccc(F)cc1)(C(F)(F)F)C(F)(F)F)c1cccnc1	-1	i	1	i	53*[inhibitor]	93	MEKK2wt confirm=106;MEKK2mut confirm=6;MEKK3 confirm=104
CCCC(=O)Nc1nc2nc(-c3ccccc3)cc(-c3ccccc3)n2n1	-17	i	3	i	0.0*[inhibitor]	0.0*[inhibitor]	MEKK2wt confirm=103;MEKK2mut confirm=9;MEKK3 confirm=106
Cc1ccc2oc(=O)n(CCCOc3ccccc3)c2c1	4	i	-2	i	125*	121	MEKK2wt confirm=102;MEKK2mut confirm=9;MEKK3 confirm=102
CCCn1c(SC(C(=O)Nc2cccc(OC)c2)c2ccccc2)nc2ccccc2c1=O (centres undefined)	0	i	4	i	142*	110	MEKK2wt confirm=96;MEKK2mut confirm=-5;MEKK3 confirm=97
Cc1ccc(C)c2nc3sc(C(=O)N4CCOCC4)c(N)c3cc12	-9	i	4	i	99	90
COc1ccc(S(=O)(=O)NCCSc2ccc(C)cc2)cc1OC	9	i	0	i	122*	123	MEKK2wt confirm=98;MEKK2mut confirm=1;MEKK3 confirm=100
CCNC(=O)COC(=O)c1cccc(Br)c1	-13	i	0	i	38*[inhibitor]	39*[inhibitor]	MEKK2wt confirm=102;MEKK2mut confirm=-6;MEKK3 confirm=98
CCOC(=O)C1CCN(C(=O)c2cc(S(=O)(=O)N3CCCCCC3)ccc2OC)CC1	/	i	0	i	/	/
COC(=O)CCC(=O)OC1(C)C(=O)C2=CN(C3CC3)C(c3ccc(OC)cc3)=CC2=C(Br)C1=O (centres undefined)	-2	i	2	i	87	2.0*[inhibitor]	MEKK2wt confirm=93;MEKK2mut confirm=2;MEKK3 confirm=94
SMILES	MEKK2mut PB1 HTS	TMEM16A inh	NTR1 ag	TMEM16A act	MEKK3 PB1 HTS	MEKK2wt PB1 HTS	others
CCOc1cc(/C=N/NC(N)=O)cc(Br)c1OCC(=O)Nc1ccccc1C	12	i	4	i	122*	114	MEKK2wt confirm=106;MEKK2mut confirm=7;MEKK3 confirm=105
Cc1cc(Br)cc2c(C(=O)Nc3c(C)n(C)n(-c4ccccc4)c3=O)cc(-c3cccs3)nc12	1	i	6	i	103	93
COc1cc(/C=C(\C#N)C(=O)Nc2ccccc2C(=O)O)cc(Cl)c1OC	-17	i	8	i	43*[inhibitor]	56	MEKK2wt confirm=106;MEKK2mut confirm=6;MEKK3 confirm=106
CCC(O)(CC)C(=O)N/N=C/c1cc(Br)cc(Br)c1O	23	i	0	i	134*	127	MEKK2wt confirm=104;MEKK2mut confirm=3;MEKK3 confirm=103
Cc1cc2ccccc2n1CCNC(=O)C(C)Oc1ccccc1 (centres undefined)	-10	i	-3	i	80*[inhibitor]	64*[inhibitor]	MEKK2wt confirm=49;MEKK2mut confirm=-16;MEKK3 confirm=82
O=C(COC(=O)C1CC2CCCC(C1)C2=O)Nc1ccc(Cl)cn1 (centres undefined)	/	/	-3	i	/	/
Cc1ccccc1CCNC(=O)C1CCC(=O)N(C2CCCCCC2)C1 (centres undefined)	8	i	1	i	105	111
Cc1cccc(CC(=O)NCCn2c(C)cc3ccccc32)c1	0	i	-3	i	79*[inhibitor]	63*[inhibitor]	MEKK2wt confirm=105;MEKK2mut confirm=-1;MEKK3 confirm=100
CCOC(=O)c1ccc(NC(=O)CN2C(=O)CSCC2=O)cc1	0	i	0	i	132*	103	MEKK2wt confirm=96;MEKK2mut confirm=-2;MEKK3 confirm=93
O=S(=O)(Cc1ccccc1)N1CCC(N2CCN(c3ccccc3)CC2)CC1	5	i	-1	i	133*	117	MEKK2wt confirm=111;MEKK2mut confirm=4;MEKK3 confirm=104
FC(F)(F)c1nnc(Nc2ccc(Cl)cc2)s1	2	i	1	i	101	97
Cc1ccc(OCCn2c(=O)oc3ccc(C)cc32)cc1	-10	i	4	i	94	98
COc1ccccc1S(=O)(=O)Cc1ccc(C(=O)NCCN2CCCCCC2)o1	19	i	-1	i	102	135*	MEKK2wt confirm=142;MEKK2mut confirm=27;MEKK3 confirm=108
C(#Cc1ccccc1)C[N+]1(CC#Cc2ccccc2)CCCC1	-1	i	2	i	97	96
